These results are taken from PubChem BioAssay (NCATS).

SMILES strings stand for the structures. “And” between values parts separate entries of the source, which are not always exact repeats. Identical values can stand only once. Results filed as inconclusive are left out. The source made the active and inactive calls. Calls come from the whole dose curve; as a rule, active = well fitted inhibition curve with a large enough effect; inconclusive = small, poorly fitted or top-dose-only effect; inactive = flat fitted curve, though single readings scatter.
% is set by controls: 0 for no effect and ±100 for the full control effect; potency is the fitted concentration of half-maximal effect.

In the test the test system is CRL-7250. Put plainly: Cytotoxic Profiling of Annotated Libraries Using Quantitative High-Throughput Screening (AID 1296008). Note: nearly all actives have a fitted effect of over 60% in size. The following applies: Five cell lines viability, CellTiter-Glo ATP luminescence, 48-72 h; max response: hits give low values. In a few lines: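 Cytotoxicity was measured as CellTiter-Glo ATP luminescence, read after 10 min at room temperature. Compound treatment of the cells lasted 48 or 72 hr at 37 degrees Celsius in a qHTS format.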
Background: In ATP-based viability assays light output follows the ATP content of the culture.
Take `CC1(C)SCCN(S(=O)(=O)c2ccc(OCC#CCO)cc2)[C@@H]1C(=O)NO`: the max response is -4.21% (inactive).

On to `CNC(=O)c1ccccc1Sc1ccc2c(/C=C/c3ccccn3)n[nH]c2c1`, for which the Potency is 5800 nM (active).

Take `CN(C(=O)c1ccc(F)cc1C(F)(F)F)C1CCN(c2nnc(-c3ccnn3C)c3ccccc23)CC1`: the max response was -27.2% (inactive) and -23.7% (inactive).

Consider `CS(=O)(=O)Oc1ccc2c(NC(N)=O)c(C(=O)c3ccc(Cl)cc3Cl)oc2c1`, for which the result was inactive.

For `Cc1ccc(-n2nc(C(C)(C)C)cc2NC(=O)Nc2ccc(OCCN3CCOCC3)c3ccccc23)cc1`, the max response was 1.93% (inactive) and -9.63% (inactive).

Consider `COc1nc(-c2ccc3c(c2)OCO3)n(-c2ccc(NC(=O)CSc3ccccc3)cc2)n1`, for which the max response was -34% (inactive).

Turning to `Cc1cc(SCc2sc(-c3ccc(C(F)(F)F)cc3)nc2C)ccc1OCC(=O)O`, the max response was -3.25% (inactive).

In the case of `COc1cccc2cc(-c3nc(C4CCC(C(=O)O)CC4)n4ncnc(N)c34)[nH]c12` (configuration not stated), the Potency is 166 nM (active).

For the compound `CCOc1ccn(-c2ccc(F)cc2)c(=O)c1C(=O)Nc1ccc(Oc2ccnc(N)c2Cl)c(F)c1`, the max response was -27.8% (inactive).

With `O=C1[C@H](Cc2ccc(O)cc2)N2C(=O)CCN(C(=O)NCc3ccccc3)[C@H]2CN1Cc1cccc2ccccc12`, the max response was -59.7% (inactive).

As for `O=C(C=Cc1ccc(/C=C/C(=O)Nc2ccc(C3=NCCN3)cc2)cc1)Nc1ccc(C2=NCCN2)cc1`, the call was inactive.

Regarding `COc1cc2c(cc1OC)CN(CCc1ccc(NC(=O)c3cccc4c(=O)c5cccc(OC)c5[nH]c34)cc1)CC2`, the max response is 0.448% (inactive) and -2.79% (inactive).
